The record followed here is ChEMBL document CHEMBL3988442, “University of Dundee, Small-Polar-MMV Screening Library” (2021).

For some of these results: Measured potencies and affinities stand elsewhere.

Common to all, as to parameters: scale not given: direction of the effect not stated beside the values
The target in test [1] is Protein translocase subunit SecA (Escherichia coli (strain K12)) (UniProt P10408). Nature of the test: Assay to Identify E. coli SecA ATPase Inhibitors. Type of test: functional. Particulars: 30 µM.
Chain of Protein translocase subunit SecA (Escherichia coli (strain K12)) (P10408 whole entry): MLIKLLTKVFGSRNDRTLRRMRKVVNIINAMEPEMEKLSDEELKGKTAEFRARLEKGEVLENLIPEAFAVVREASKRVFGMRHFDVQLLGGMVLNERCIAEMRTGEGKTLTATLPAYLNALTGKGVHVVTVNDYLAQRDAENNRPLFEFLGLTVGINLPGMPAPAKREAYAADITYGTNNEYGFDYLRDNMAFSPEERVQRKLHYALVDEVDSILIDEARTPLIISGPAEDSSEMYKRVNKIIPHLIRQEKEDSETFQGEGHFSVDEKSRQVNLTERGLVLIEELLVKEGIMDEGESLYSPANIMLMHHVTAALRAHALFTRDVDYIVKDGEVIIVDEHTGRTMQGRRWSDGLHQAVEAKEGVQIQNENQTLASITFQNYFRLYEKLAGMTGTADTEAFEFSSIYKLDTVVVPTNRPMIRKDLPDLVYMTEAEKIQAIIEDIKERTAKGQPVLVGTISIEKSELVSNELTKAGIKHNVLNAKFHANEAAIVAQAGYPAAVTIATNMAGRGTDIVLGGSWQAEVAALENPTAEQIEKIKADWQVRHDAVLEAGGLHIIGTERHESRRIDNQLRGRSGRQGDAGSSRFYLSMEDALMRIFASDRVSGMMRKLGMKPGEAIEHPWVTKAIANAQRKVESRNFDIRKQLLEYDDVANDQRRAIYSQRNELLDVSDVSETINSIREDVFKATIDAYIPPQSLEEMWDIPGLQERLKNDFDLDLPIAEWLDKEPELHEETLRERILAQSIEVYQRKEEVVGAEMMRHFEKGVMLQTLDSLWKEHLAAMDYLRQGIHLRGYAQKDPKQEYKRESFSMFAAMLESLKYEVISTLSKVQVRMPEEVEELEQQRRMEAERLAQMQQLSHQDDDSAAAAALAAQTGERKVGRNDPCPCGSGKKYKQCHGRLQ
Test [2] has as its target T1, Ubiquitin-activating enzyme e1, putative (Leishmania donovani (strain BPK282A1)) (UniProt E9BSI1).
T1 sequence (whole entry): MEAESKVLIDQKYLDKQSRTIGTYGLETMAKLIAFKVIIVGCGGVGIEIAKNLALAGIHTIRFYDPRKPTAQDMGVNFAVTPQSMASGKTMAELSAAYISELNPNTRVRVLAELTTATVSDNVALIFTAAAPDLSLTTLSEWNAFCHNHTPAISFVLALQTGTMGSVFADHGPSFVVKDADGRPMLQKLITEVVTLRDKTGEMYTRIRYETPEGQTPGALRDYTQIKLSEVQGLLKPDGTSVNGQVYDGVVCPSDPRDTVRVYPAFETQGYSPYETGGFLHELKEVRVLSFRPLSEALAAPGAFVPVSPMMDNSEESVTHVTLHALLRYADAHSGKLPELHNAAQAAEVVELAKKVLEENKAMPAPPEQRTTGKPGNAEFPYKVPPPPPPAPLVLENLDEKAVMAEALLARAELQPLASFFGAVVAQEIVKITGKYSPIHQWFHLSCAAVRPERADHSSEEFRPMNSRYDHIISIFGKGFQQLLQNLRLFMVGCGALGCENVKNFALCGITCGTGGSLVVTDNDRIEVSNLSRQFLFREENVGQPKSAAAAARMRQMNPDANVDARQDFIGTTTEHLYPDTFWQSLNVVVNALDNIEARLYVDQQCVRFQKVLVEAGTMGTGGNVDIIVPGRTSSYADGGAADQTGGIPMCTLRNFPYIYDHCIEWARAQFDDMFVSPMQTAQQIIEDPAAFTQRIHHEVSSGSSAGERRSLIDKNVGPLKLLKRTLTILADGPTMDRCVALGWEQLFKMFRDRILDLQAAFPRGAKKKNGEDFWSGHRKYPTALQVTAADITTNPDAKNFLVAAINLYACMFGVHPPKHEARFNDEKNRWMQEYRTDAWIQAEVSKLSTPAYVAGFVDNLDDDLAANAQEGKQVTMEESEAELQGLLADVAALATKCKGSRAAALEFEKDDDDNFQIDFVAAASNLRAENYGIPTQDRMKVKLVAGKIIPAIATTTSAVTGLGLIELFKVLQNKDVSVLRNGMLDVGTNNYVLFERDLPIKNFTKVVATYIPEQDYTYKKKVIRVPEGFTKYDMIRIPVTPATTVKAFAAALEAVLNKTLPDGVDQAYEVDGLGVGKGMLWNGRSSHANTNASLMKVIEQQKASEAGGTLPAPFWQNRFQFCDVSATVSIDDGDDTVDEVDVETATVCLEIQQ
The test can be described thus: Leishmania donovani Ubiquitin Activating Enzyme (LdE1). Type of test: functional. The settings on record: 30 µM.

Test [3] deals with AMP-activated protein kinase, AMPK (Homo sapiens) (UniProt P54646+O43741+P54619+Q9UGJ0+Q9Y478+Q13131+Q9UGI9). Nature of the test: AMP-dependent Kinase enzyme assay. An in vitro enzyme assay that detects ADP turnover that is directly proportional to AMPK activity. This uses naive AMPK that is activated during the assay with MK-8722. It counts as functional. Particulars: 30 µM.

Test [4] deals with Sialic acid-binding Ig-like lectin 9 (Homo sapiens) (UniProt Q9Y336). Nature of the test: Hs-Siglec9 ALPHAscreen SOP 20170721. Particulars: 10 µM. A general note: In Alpha technology, singlet oxygen from a donor bead excites a nearby acceptor bead.
Chain of Sialic acid-binding Ig-like lectin 9 (Homo sapiens) (Q9Y336 whole entry): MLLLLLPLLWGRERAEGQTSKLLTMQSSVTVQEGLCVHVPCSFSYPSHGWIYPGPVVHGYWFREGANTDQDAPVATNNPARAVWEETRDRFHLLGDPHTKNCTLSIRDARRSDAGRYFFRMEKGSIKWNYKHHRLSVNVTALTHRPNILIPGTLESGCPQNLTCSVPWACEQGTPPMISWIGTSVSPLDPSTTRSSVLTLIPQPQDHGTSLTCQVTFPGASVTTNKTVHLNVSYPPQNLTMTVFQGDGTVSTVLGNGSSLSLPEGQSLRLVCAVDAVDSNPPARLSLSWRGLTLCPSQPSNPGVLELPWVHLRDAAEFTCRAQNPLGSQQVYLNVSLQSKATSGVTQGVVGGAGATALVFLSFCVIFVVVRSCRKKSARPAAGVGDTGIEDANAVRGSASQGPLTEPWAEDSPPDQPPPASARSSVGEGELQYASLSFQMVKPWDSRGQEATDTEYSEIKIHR
For test [5], the system named is Trypanosoma cruzi. The test can be described thus: Trypanosoma cruzi phosphomannomutase and mannose-1-phosphate guanylyltransferase assay. It counts as functional. The settings on record: 10 µM.
Test [6] deals with T2, Arginase-2, mitochondrial (Homo sapiens) (UniProt P78540).
T2 sequence (whole entry): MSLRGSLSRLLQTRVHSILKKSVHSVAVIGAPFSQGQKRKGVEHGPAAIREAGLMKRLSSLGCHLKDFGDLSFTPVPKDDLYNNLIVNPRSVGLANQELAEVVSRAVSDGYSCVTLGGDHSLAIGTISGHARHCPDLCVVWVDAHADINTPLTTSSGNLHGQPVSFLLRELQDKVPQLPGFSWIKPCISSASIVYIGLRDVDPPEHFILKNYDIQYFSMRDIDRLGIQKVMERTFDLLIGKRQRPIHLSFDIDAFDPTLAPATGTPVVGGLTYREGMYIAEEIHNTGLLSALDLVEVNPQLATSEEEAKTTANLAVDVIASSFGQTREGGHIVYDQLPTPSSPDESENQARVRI
Nature of the test: in vitro enzyme assay to detect the production of urea directly proportional to the activity of Arginase II. Note: in the data most compounds retested in dose-response had high values. The settings on record: 33.3 µM. Type of test: functional.

For test [7], the target named is T3, Proteasome subunit beta (Trypanosoma cruzi) (UniProt O96673).
T3 sequence (whole entry): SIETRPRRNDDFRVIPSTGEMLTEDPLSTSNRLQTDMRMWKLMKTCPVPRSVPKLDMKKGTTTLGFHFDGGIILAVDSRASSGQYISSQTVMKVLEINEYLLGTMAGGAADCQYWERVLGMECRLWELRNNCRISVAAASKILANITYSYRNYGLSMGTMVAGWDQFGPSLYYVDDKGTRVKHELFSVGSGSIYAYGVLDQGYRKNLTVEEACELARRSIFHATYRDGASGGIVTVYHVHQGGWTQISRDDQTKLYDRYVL
Nature of the test: Trypanosoma cruzi proteasome chymotrypsin-like activity (TcProtChymo) assay. Note: in the data most compounds retested in dose-response had high values. It counts as functional. The settings on record: 9.37 µM.

Test [8] is filed under the species Homo sapiens. Nature of the test: To identify inhibition of the IFN signalling (Jak-Stat) pathway via expression of an eGFP reporter gene under the control of an IFN-stimulated response element (ISRE) containing MxA promoter. Type of test: functional. The settings on record: 30 µM.
Test [9] has as its target T4, Tyrosyl-tRNA synthetase, putative (Trypanosoma cruzi (strain CL Brener)) (UniProt Q4DSP6).
T4 sequence (whole entry): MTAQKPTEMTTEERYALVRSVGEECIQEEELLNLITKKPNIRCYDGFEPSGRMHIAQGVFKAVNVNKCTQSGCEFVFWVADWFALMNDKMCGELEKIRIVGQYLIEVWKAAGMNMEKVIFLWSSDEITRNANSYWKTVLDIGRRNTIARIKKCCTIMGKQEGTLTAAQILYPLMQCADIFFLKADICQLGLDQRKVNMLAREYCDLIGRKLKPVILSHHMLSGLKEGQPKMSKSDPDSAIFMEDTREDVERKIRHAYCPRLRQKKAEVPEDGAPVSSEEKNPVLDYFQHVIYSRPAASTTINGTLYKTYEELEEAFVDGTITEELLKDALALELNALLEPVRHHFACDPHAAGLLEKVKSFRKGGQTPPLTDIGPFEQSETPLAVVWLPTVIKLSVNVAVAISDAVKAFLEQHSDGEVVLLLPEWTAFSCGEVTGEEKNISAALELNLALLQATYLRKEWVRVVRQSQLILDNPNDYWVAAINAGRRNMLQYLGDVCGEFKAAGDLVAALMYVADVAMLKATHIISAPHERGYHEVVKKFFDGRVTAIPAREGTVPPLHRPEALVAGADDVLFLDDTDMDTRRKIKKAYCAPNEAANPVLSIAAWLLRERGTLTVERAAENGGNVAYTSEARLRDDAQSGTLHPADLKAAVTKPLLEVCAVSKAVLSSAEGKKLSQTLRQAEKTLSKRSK
The test can be described thus: Trypanosoma cruzi tyrosyl tRNA synthetase (TcYRS) _High Tyrosine SOP. Note: in the data most compounds retested in dose-response had high values. The settings on record: 30 µM. Type of test: functional.

Test [10] addresses T4, Tyrosyl-tRNA synthetase, putative (Trypanosoma cruzi (strain CL Brener)). The test can be described thus: Trypanosoma cruzi tyrosyl tRNA synthetase (TcYRS) SOP. It counts as functional. The settings on record: 30 µM.
Test [11] has as its target Chromo domain-containing protein 1 (Saccharomyces cerevisiae (strain ATCC 204508 / S288c) (Baker's yeast)) (UniProt P32657). The test can be described thus: ScCHD-1 Enzyme Inhibition Assay. Note: in the data most compounds retested in dose-response had high values. It counts as functional. The settings on record: 30 µM.

Chain of Chromo domain-containing protein 1 (Saccharomyces cerevisiae (strain ATCC 204508 / S288c) (Baker's yeast)) (P32657 whole entry, the tested form may be a part): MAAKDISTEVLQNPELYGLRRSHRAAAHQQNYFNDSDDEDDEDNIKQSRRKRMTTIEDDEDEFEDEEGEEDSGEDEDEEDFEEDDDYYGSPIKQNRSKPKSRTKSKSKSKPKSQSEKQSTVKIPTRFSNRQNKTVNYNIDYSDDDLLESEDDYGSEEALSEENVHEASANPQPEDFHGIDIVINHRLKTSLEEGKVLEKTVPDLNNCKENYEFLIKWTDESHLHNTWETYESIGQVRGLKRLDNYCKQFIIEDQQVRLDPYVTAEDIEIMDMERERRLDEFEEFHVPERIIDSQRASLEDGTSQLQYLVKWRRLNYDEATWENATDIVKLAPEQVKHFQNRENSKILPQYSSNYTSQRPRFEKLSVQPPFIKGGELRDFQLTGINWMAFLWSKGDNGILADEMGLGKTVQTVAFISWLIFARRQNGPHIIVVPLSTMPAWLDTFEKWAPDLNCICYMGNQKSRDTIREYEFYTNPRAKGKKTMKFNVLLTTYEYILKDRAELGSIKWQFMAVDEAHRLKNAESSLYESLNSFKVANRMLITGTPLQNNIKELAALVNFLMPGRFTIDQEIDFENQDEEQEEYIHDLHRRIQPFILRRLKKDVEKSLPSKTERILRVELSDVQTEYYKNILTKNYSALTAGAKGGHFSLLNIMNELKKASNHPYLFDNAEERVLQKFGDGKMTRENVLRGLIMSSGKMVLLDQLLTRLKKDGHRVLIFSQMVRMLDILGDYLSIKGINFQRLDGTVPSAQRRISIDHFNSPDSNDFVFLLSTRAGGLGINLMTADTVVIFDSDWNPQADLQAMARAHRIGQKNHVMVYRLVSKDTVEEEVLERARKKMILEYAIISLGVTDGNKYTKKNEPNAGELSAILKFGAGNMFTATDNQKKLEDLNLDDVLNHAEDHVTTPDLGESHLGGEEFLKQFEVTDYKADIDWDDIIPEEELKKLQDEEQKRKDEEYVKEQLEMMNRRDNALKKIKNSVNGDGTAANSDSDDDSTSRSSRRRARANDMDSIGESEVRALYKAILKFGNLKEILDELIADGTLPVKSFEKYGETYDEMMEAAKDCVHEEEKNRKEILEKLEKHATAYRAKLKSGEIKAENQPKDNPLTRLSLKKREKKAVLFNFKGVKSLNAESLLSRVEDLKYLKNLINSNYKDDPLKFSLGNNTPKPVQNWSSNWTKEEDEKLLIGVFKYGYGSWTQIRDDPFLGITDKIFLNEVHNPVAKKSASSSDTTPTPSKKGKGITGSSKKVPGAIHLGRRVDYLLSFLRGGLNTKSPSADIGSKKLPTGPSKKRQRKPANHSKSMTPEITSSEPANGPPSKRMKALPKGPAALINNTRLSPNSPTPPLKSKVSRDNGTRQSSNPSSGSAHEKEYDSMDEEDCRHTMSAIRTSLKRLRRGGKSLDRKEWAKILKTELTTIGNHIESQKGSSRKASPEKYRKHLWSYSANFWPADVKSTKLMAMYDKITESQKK

For the molecule `CCN1CCn2c(C)cnc2C12CCN(C(=O)c1ccc(Cl)cc1)CC2`, the Percent Effect in test [1] was -4.5%; in test [2], 10.7%; in [3], 9.36%; in [4], -7.09%; in [5], -6.95%; in [6], -59%. The Percent Effect is 11.1% in test [7]; 4.01% in [8]; 2.08% in test [9]; 10% in [10]; -6.26% in test [11].
Turning to `Cc1nc(COC[C@@H]2CC[C@H]3[C@H](CCN3c3ncccn3)O2)cs1`, the Percent Effect was -0.526% in test [1]; 0% in test [2]; -0.411% in test [3]; 3.43% in test [4]; -0.394% in test [5]; 4.89% in test [6]. Also, the Percent Effect in test [7] was 15.2%; in test [8] it was 8.36%; in [9] it was 4.25%; in [10], 1.28%; in [11] it was 2.8%.
For `Cc1cnc(N2C[C@H]3C[C@H](C(=O)N(C)C)[C@@H](C2)O3)nc1`, the Percent Effect in [1] was -4.03%; in test [2], -5.33%; in test [3], 5.45%; in test [4] it was -2.75%; in test [5], 6.76%; in [6], -46.1%. In addition, the Percent Effect is 1.54% in [7]; -13.3% in test [8]; -1.04% in [9]; 0% in [10]; -3.12% in test [11].
For the molecule `O=C(c1ccc2c(c1)CCCC2)N1CCOCC1c1ncon1` (stereo unspecified), the Percent Effect in test [1] is -2.2%; in [2], 5.41%; in [3] it was -9.67%; in test [4] it was 7.55%; in [5], 2.17%; in test [6] it was -5.61%. In addition, the Percent Effect in [7] is 9.37%; in test [8], 5.93%; in [9], 3.45%; in test [10], 13.6%; in test [11], -8.29%.
For `O=C(CCNCC(F)(F)F)N1CCC(Nc2cccnn2)CC1`, the Percent Effect in test [1] is 2.07%; in test [2], 28.9%; in test [3], 4.48%; in test [4], -13.6%; in [5], 5.13%; in test [6] it was 4.68%. Besides, the Percent Effect in test [7] was 8.88%; in test [8], 12.2%; in test [9], 4.43%; in test [10] it was 23.5%; in test [11], -14.7%.
Turning to `COCCOc1ccc(NC(=O)N2CCCC2c2ccncc2)cn1` (stereo unspecified), the Percent Effect was -2.75% in [1]; 0% in test [2]; 2.9% in test [3]; 5.29% in test [4]; 2.64% in test [5]; -1.47% in test [6]. Further, the Percent Effect in test [7] was 12.8%; in test [8] it was 11.5%; in [9], 1.91%; in test [10], 0%; in test [11], -22.2%.
Take `O=C1CCc2cc(C(=O)NCc3ccc(-n4cncn4)nc3)ccc2N1`: the Percent Effect in test [1] is -8%; in test [2], 8.11%; in [3], -0.201%; in [4] it was 4.21%; in test [5], -5.19%; in test [6], 0.802%. Also, the Percent Effect is -4.68% in test [7]; 10.4% in [8]; 4.43% in test [9]; 1.24% in [10]; 23.8% in test [11].
As to `O=C(Cn1cc(C(=O)O)ccc1=O)Nc1ccc(Cl)cc1F`, the Percent Effect in test [1] is -1.04%; in test [2] it was 20%; in test [3], -5.95%; in test [4], 0.752%; in test [5] it was 1.38%; in test [6] it was -4.75%. The Percent Effect is 10.7% in test [7]; 9.59% in [8]; 7.41% in test [9]; 10.3% in test [10]; -12% in test [11].
As to `O=C(NCCN1CCCCCC1=O)c1ccn(-c2ccc(F)cc2)n1`, the Percent Effect in [1] was 1.12%; in test [2] it was 13.5%; in test [3], -9.65%; in test [4] it was -9.89%; in test [5], -6.51%; in test [6], 0%. Besides, the Percent Effect is 15.5% in test [7]; 24.8% in test [8]; 4.43% in test [9]; 16.1% in test [10]; -5.87% in test [11].
In the case of `O=S(=O)(c1ccccc1)N1CCN(CCn2ccnc2)CC1`, the Percent Effect was -6.59% in test [1]; 2.74% in [2]; -6.09% in test [3]; -6.85% in test [4]; 0.979% in test [5]; 3.64% in test [6]. In addition, the Percent Effect in [7] was 7.28%; in [8], 6.13%; in test [9], 6.45%; in test [10] it was 7.5%; in test [11], -3.52%.
`O=C(Nc1ccccc1F)N(CCO)Cc1ccsc1`: the Percent Effect in [1] was -4.39%; in test [2], 0%; in [3], 2.24%; in test [4] it was 1.32%; in test [5], -3.76%; in [6] it was -1.92%. For the same molecule, the Percent Effect was -2.51% in test [7]; 29.1% in test [8]; -1.47% in [9]; -4.88% in [10]; 10.7% in test [11].
